An excerpt weighted towards active compounds, which were near 3.2% of everything screened.
Pol III holo inh: blocks replication by bacterial DNA polymerase III holoenzyme; reconstituted DNA polymerase III holoenzyme replication, biochemical; Potency, µM (series often up to 57.1 µM); 71,000 tested, 0.25% active; AID 603
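Reconstituted *E. coli* holoenzyme (0.35 nM Pol III, 1 nM beta, 154 nM SSB, 2 nM primase) was preincubated with compound for 15 min at RT. Synthesis on 1.4 nM ssM13Gori ran 35 min, then was stopped with PicoGreen/EDTA and read as dsDNA fluorescence.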
TSHR ag: activates the human thyroid stimulating hormone receptor; Potency, µM (top dose mostly 57.1 µM), usual class: activators; HEK293-CNG-TSHR cells (CNG channel as cAMP sensor), membrane potential dye, cAMP; 73,000 tested, 0.48% active; AID 926; active = well fitted activation curve with a large enough effect in the main read-out, with a control signal flat, not every such curve was filed as active; inconclusive = small, poorly fitted or top-dose-only effect, or a change in a side signal; inactive = no such curve, though single readings can be large or run the other way; reference of the percent scale not stated here;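 also: the control signal comes from parental cells without the receptor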
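HEK 293 cells stably expressing TSHR and a modified CNG channel, with CNG-only parental cells as counterscreen, were preloaded 60 min at room temperature with membrane potential dye containing 100 uM RO 20-1724. Compound exposure was 30 min, and depolarization was read as fluorescence at 590 nm.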
YjeE inh: inhibitors of E. coli YjeE (TsaE). P0AF67. purified YjeE enzyme, qHTS inhibition assay. Potency, µM. 71,000 tested, 0.05% active. AID 605
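Fluorescence polarization of a BODIPY Texas Red–ADP probe (2 uM) bound to purified YjeE (10 uM) was read after 15 min room-temperature incubation with compounds. Loss of polarization marks inhibitors; ADP serves as titrated control.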
BRCT inh red: BRCT-phosphoprotein interaction inhibition (red fluorophore). BRCT-phosphopeptide binding, red fluorescence polarization. Potency, µM (highest dose often 76.9 µM), most hits filed as inhibitors. 75,000 tested, 0.03% active. AID 892
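Rhodamine-labelled pBACH1 10-mer (100 nM) bound to BRCT domain (100 nM) at pH 7.3; compounds incubated 12 min room temperature, polarization read. Free peptide defines full inhibition; unlabelled decapeptide titrated as control.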
BRCT inh green: blocks human BRCA1 BRCT binding to phosphopeptide, green readout; Potency, µM (titrated, usually from 76.9 µM), most hits filed as inhibitors; AID 875; BRCA1 BRCT-phosphopeptide binding, green fluorescence polarization; P38398; 75,000 tested, 0.05% active
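Fluorescence polarization: His-tagged BRCT (~35 kDa BRCA1 C-terminus, 250 nM) bound to 100 nM fluorescein-labeled phosphorylated 10-aa BACH1 peptide, pH 7.3 phosphate buffer with DTT and Tween 20. Compounds incubated 12 min at room temperature; inhibition read as lowered polarization.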
HEK293 cAMP ctrl: parental HEK293 cAMP activation (counter-screen) | 73,000 tested, 2.5% active | Potency, µM (top dose mostly 57.1 µM), actives largely listed as activators | parental HEK293 CNG cAMP sensor, membrane potential fluorescence | AID 938; also: nearly all actives have a fitted effect of over 55% in size
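Counterscreen for endogenous-receptor signalling: CNG-channel HEK 293 cells report cAMP rise by membrane depolarization. After 60 min dye equilibration with 100 uM RO 20-1724, compounds incubated 30 min before bottom-read fluorescence at 590 nm.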
Large screens that a line does not name were inactive; ! = not active in a repeat. Unless noted, calls follow the shape of the dose curve; as a rule, active = well fitted curve in the direction sought with a large enough effect; inconclusive = small, poorly fitted or top-dose-only effect, or another doubt; inactive = no such curve, though single readings can be large; an effect the other way counts as inactive or inconclusive.

CN(Cc1ccco1)c1nc(-c2cccnc2)nc2ccccc12	TSHR ag inconclusive, HEK293 cAMP ctrl 25µM
COC(=O)c1[nH]c2ccc(Cl)cc2c1NC(=O)CN1CCC(C(N)=O)CC1	TSHR ag inconclusive, HEK293 cAMP ctrl 16µM
O=C(COC(=O)c1ccccc1NC(=O)c1ccco1)Nc1ccc2c(c1)OCO2	TSHR ag inconclusive, HEK293 cAMP ctrl inconclusive
CC(=O)Nc1cccc(C(=O)Nc2ccccc2C(=O)O)c1	none
COc1ccc(CNc2cc(-c3ccccc3C)ncn2)c(OC)c1	TSHR ag inconclusive, HEK293 cAMP ctrl 15.8µM
Fc1ccc(C(c2nnnn2Cc2ccccc2)N2CCSCC2)cc1 (configuration not stated)	TSHR ag inconclusive, HEK293 cAMP ctrl 13µM
Cn1cccc1Cc1nnc(SCC(=O)NCC2CCCO2)n1CCc1ccccc1 (configuration not stated)	none
Cc1noc(C)c1COC(=O)c1ccccc1NC(=O)Cc1ccccc1	TSHR ag inconclusive, HEK293 cAMP ctrl inconclusive
COCCNc1cc(-c2ccccc2C(F)(F)F)ncn1	TSHR ag inconclusive, HEK293 cAMP ctrl 0.316µM
O=C(COC(=O)c1ccccc1NC(=O)c1ccco1)NCCC1=CCCCC1	TSHR ag inconclusive, HEK293 cAMP ctrl 25µM
CCN(CC)C(c1ccc(F)cc1)c1nnnn1C1CCCCC1 (configuration not stated)	none
COc1cccc(C2C(C(=O)OCc3ccccc3)=C(C)Nc3ncnn32)c1OC (configuration not stated)	TSHR ag inconclusive, HEK293 cAMP ctrl inconclusive
O=C(c1ccccc1F)N1CCN(c2ccccc2F)CC1	none
COc1ccccc1CNc1nc(-c2ccccc2OC)nc2ccccc12	TSHR ag 32µM
CCOC(=O)c1cnc(-n2nc(C)cc2C)nc1Nc1cccc(C(=O)O)c1	TSHR ag 25µM
CCOc1ccc(Br)cc1/C=N/O	TSHR ag inconclusive, HEK293 cAMP ctrl 4µM
CC(C)CN1CCCC2(CCN(C(=O)c3cccc(F)c3)CC2)C1	TSHR ag inconclusive, HEK293 cAMP ctrl inconclusive
c1ccc(CN(Cc2ccco2)C(c2ccncc2)c2nnnn2C2CCCC2)cc1 (configuration not stated)	TSHR ag inconclusive, HEK293 cAMP ctrl 10µM
O=C(O)c1c(Cl)cccc1Cl	none
Cc1ccc(-n2nnnc2SCC(=O)NCCC2=CCCCC2)c(C)c1	TSHR ag inconclusive, HEK293 cAMP ctrl 32µM
CC(=O)OC[C@H]1O[C@@H](O/N=C(\C)CCN2CCCc3nc(C)c(C)cc32)[C@H](OC(C)=O)[C@@H](OC(C)=O)[C@H]1OC(C)=O	none (no result: Pol III holo inh, YjeE inh)
COc1ccc(C(c2nnnn2Cc2ccc(F)cc2)N2CCN(c3ccccc3)CC2)cc1 (configuration not stated)	none (no result: TSHR ag)
CCN(CC)S(=O)(=O)c1cccc(-c2nnc(SCC(=O)c3cc(C)n(C)c3C)o2)c1	TSHR ag inconclusive, HEK293 cAMP ctrl 16µM
CCOC(=O)c1[nH]c(C)c(CN(CCc2ccccc2)S(C)(=O)=O)c1C	TSHR ag 32µM
CCN(CC)S(=O)(=O)c1cccc(-c2nnc(SCCOc3ccccc3C)o2)c1	TSHR ag inconclusive, HEK293 cAMP ctrl 16µM
O=c1c(/C=N/O)c(Nc2ccccc2)nc2ccccn12	none
Clc1ccc(-c2nc3nc4ccccc4nc3n2Cc2ccco2)cc1	TSHR ag inconclusive, HEK293 cAMP ctrl inconclusive
CC(C)Cn1c(=O)c(C(=O)NCc2ccccn2)c(O)c2ccccc21	TSHR ag inconclusive, HEK293 cAMP ctrl 25µM
CCC(=O)N[C@@H]1Cc2ccccc2[C@@H](c2ccccc2)C1	TSHR ag inconclusive, HEK293 cAMP ctrl 20µM
CCNc1nc(NC(C)C)nc(N(C#N)Cc2ccccc2)n1	none
Cc1cc2oc(=O)cc(CN3CCN(Cc4ccc5c(c4)OCO5)CC3)c2cc1C	TSHR ag 2.5µM

Source: PubChem BioAssay
